Compound activity as filed in PubChem.
The full list was thinned out, with hits kept by preference.
ST2 IL33 inh: inhibitors of human ST2 (IL1RL1) binding to IL-33; inhibition, % for hits at 17 µM; AID 1259354; hit rate 2.3% among 78,000; AlphaLISA ST2-Fc/biotin-IL-33 interaction, 1 h; Q01638; in the data active means inhibition above about 30%
Target sequence (Q01638 whole entry, looked up): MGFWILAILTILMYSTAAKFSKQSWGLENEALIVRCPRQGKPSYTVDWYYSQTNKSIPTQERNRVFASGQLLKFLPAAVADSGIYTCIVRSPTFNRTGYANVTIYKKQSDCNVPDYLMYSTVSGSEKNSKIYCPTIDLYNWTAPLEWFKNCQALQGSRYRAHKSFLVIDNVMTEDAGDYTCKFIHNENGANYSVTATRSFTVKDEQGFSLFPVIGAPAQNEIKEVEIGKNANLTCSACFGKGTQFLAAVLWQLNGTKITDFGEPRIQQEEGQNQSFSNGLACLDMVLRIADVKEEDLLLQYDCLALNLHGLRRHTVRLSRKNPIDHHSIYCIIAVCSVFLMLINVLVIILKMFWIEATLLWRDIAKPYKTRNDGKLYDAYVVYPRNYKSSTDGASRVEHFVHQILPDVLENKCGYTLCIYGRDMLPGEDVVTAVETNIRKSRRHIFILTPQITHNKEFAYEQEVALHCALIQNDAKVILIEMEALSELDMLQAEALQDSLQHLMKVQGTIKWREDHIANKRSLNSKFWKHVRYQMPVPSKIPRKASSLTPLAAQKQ
Starred values were filed as active, the others as inactive; i = inactive; ! = a repeat was not active.

SMILES	ST2 IL33 inh
CCC(CO)N(Cc1ccsc1)C(=O)c1ccc2cc[nH]c2c1 (centres undefined)	i
COc1cc(C=O)ccc1OCCCOc1ccccc1C(=O)O	i
COc1ccc(C2CC(=O)C3=C(C2)Nc2ccccc2NC3c2ccc(C)s2)cc1 (centres undefined)	30%*
c1cnc(Nc2nc(-c3ccncc3)cs2)nc1	i
Cc1[nH]c(=O)[nH]c(=O)c1S(=O)(=O)NCCC12CC3CC(CC(C3)C1)C2	i
Cc1cccc2nc3c(nc12)C(=O)c1ccccc1C3=O	32%*
CCOC(=O)C(CC)Sc1nc2c(c(=O)n1-c1ccc(C)cc1)SCC2 (centres undefined)	i
CCC(C)NC(=O)c1cc2cc3ccc(Cl)cc3nc2o1 (centres undefined)	31%*!
Cc1ccccc1OCc1nc(C#N)c(NCc2ccc(F)cc2)o1	34%*
COc1ccc(Cl)cc1S(=O)(=O)N1CCN(c2cc(-c3ccc(F)cc3)ncn2)CC1	i
O=c1/c(=C/c2cccnc2)sc2n1CN(c1cccc(C(F)(F)F)c1)CN=2	i
O=C(O)Cc1c[nH]c2ccc(O)cc12	41%*!
Cc1cccc(N(C)S(=O)(=O)c2ccc3c(c2)CCN3C(=O)C2CC2)c1	i
Cc1ccc2c(c1)C(=O)C(=O)N2	i
Cn1c(SCC(=O)Nc2ccc(Cl)c(Cl)c2)nc2c([nH]c3ccccc32)c1=O	i
COc1c(Br)cc(Br)cc1/C=C1\C(=O)N(c2ccccc2)N=C1C	i
Cc1ccc(-n2c(SCC(=O)N3CCCCC3)nc3c(c2=O)SCC3)cc1	i
CN1CCN(c2nc3c(c(=O)n(C)c(=O)n3C)n2Cc2ccc(Cl)c(Cl)c2)CC1	i
CCN(c1ccccc1)S(=O)(=O)c1cc([N+](=O)[O-])ccc1N	32%*
Brc1ccc(-c2cc3ccccn3c2)cc1	34%*
COc1ccc2[nH]cc(C(=O)c3ccc(C)c(C)c3)c(=O)c2c1	i
CCN(CC)CCCNC(=O)c1c(-c2c(Cl)cccc2Cl)noc1C	i
CCCOC(=O)C1=C(C)NC2=C(C(=O)C(C(=O)OC)C(C)C2)C1c1coc2ccc(C)cc2c1=O (centres undefined)	i
Cc1cccc(-c2cnc(-c3ccncc3)nc2C2CCN(C(=O)c3ccc(F)c(F)c3)CC2)c1	i
O=[N+]([O-])C1=C(Nc2ccccc2)CS(=O)(=O)C1	i
SMILES	ST2 IL33 inh
CC(=O)c1cc(C)c(O)c(CC2=C(O)C(C)OC2=O)c1O (centres undefined)	i
Cn1c(=O)c(Cc2ccccc2F)nc2ccccc21	i
Cc1nonc1OCC(C)(C)Nc1ccc(C(F)(F)F)cc1[N+](=O)[O-]	36%*
O=C(CCN1Cc2ncccc2C1=O)Nc1nccs1	i
CCOc1ccc(NC(=O)COc2ccc(OC)cc2)cc1	i
Cc1nc2sc(C(c3ccc(Cl)cc3)N3CCN(C)CC3)c(O)n2n1 (centres undefined)	i
Cc1ccc(-c2nc(S(=O)(=O)c3ccc(C)cc3)c(N3CCOCC3)o2)cc1	i
Cc1nc2ccccc2c(C(=O)O)c1C(=O)O	i
CCNC(=O)O[C@@H]1CO[C@H]2[C@@H]1OC[C@@H]2NC(=O)Nc1cccc(C(F)(F)F)c1	i
Cc1onc(-c2ccccc2Cl)c1C(=O)Nc1sc2c(c1C#N)CCC(C)C2 (centres undefined)	i
C=CCOc1c(Cl)cc(C(=O)NCc2cnc(C)cn2)cc1Cl	i
CCN(CC)c1cc(C)c2cc(NC(=O)Cn3nc([N+](=O)[O-])c(Cl)c3C)ccc2n1	i
CC(C)O[C@H]1CN(C(=O)c2ccccc2N2CCC(=O)NC2=O)C[C@@H]1O	i
CC(=O)Nc1ccc(N=Cc2cccc([N+](=O)[O-])c2O)cc1	i
Cc1ccc(NC(=O)CNC2(CN3CCOCC3)CCCC2)c(C)c1	i
CCOc1c(N2CCCc3ccccc32)c(=O)c1=O	i
Cc1cc(C)c(S(=O)(=O)NCc2ccncc2)cc1C	i
COc1ccc2nc3c(nc2c1)C(=O)c1ccccc1-3	32%*
O=C(O)c1cccc(Nc2nc(-c3cccs3)cs2)c1	i
COc1ccc(C)cc1S(=O)(=O)N1CCC(CCC(=O)Nc2cccc(C)c2)CC1	i
CN(Cc1ccc(-c2ncc[nH]2)o1)S(C)(=O)=O	i
CC(=O)Nc1ccc(S(=O)(=O)Nc2ccccc2Cl)cc1	i
Clc1ccc(-c2ncnn2-c2ccc(Br)cc2)cc1	33%*!
CC(=O)Nc1nnc(SCC(=O)Nc2ccc(C(C)C)cc2)s1	i
Cn1cnnc1-c1cccc(NS(=O)(=O)c2ccc(F)cc2)c1	i
SMILES	ST2 IL33 inh
COc1cc(C2CC(=O)c3c(cc(O)c(CC=C(C)C)c3O)O2)ccc1O (centres undefined)	i
COc1ccc(CCNC(=O)C(C)C)cc1OC	i
CCOc1ccccc1NC(=O)c1ccccc1C	i
Cc1ccc(C(=O)Nc2cccc(OCc3cc(=O)n4cc(Cl)ccc4n3)c2)cc1	i
Cc1ccc(-n2ncc3c(=O)n(-c4ccc(C)c(C)c4)c(C)nc32)cc1	i
CC(=O)c1ccc2c(c1)c1ccccc1n2C	i
COc1ccc(S(=O)(=O)NCC(C)C)cc1OC	i
CC1(C)CC(=O)C2=C(C1)OC(N)=C(C#N)C2c1ccccc1OCc1ccc(Cl)cc1 (centres undefined)	i
COc1ccc(-c2n[nH]c(C)c2Oc2ccccc2)c(O)c1	i
CC(=O)N(c1ccc2oc3c(c2c1)CCCC3)S(=O)(=O)c1cc([N+](=O)[O-])ccc1C	i
O=C1NN(c2ccc(Cl)c(Cl)c2)C(=O)/C1=C\c1ccc(-c2cccc(C(=O)O)c2)o1	i
O=C(c1ccc2c(=O)n(-c3ccccc3)c(=O)[nH]c2c1)N1CCN(c2ccccn2)CC1	i
CCn1cnc2sc(C(=O)N3CCN(c4ccc(F)cc4)CC3)c(C)c2c1=O	i
O=C1CCc2cc(S(=O)(=O)N3CCc4ccccc4C3)ccc2N1	i
O=C(Nc1ccc(Oc2ccccc2F)cc1)C1CCN(C(=O)C2CCCCO2)CC1 (centres undefined)	i
O=S(=O)(Nc1ccc(Cl)cc1)c1cccc2cccnc12	i
CN1N=C(C(=O)NCc2cccnc2N(C)Cc2ccccc2)CCC1=O	i
CCCNC(=O)c1sc2c(Cl)c(OC)ccc2c1Cl	53%*
COC(=O)CNC(=O)c1sc2nc(C)nc(N3CCN(c4ccccn4)CC3)c2c1C	i
COc1ccc(/C=C2\CC(c3ccccc3)=CC2=O)cc1	52%*
O=C1C=C(Nc2ccc(O)cc2)C(=O)c2ccccc21	42%*
O=C(O)c1cccc(NC(=O)c2cccc(S(=O)(=O)Nc3ccc(Cl)cc3)c2)c1	i
O=C(Nc1ccc(N2CCN(C(=O)c3ccccc3)CC2)cc1)c1ccc(-c2ccccc2)cc1	i
Cc1cc(Oc2ccccc2F)c(F)cc1[N+](=O)[O-]	31%*
COc1ccc(NS(=O)(=O)c2ccc3[nH]c(=O)sc3c2)c(OC)c1	i
SMILES	ST2 IL33 inh
CN1CCN(C2=NC(=O)/C(=C/c3cccs3)S2)CC1	i
COc1cc2c(=O)n(Cc3ccc(C(=O)N4CCCCCC4)cc3)c(=O)n(CC(N)=O)c2cc1OC	i
O=C(COc1ccc2ccccc2c1)Nc1nc2ccccc2s1	i
COc1cc([N+](=O)[O-])cc(C=Nc2ccc3oc(-c4ccccc4C)nc3c2)c1O	i
O=C(Nc1c(F)cc(F)cc1Br)c1cc(-c2ccc(F)cc2)on1	i
Cn1c(=O)n(C)c2cc(N=Cc3cccc([N+](=O)[O-])c3)ccc21	i
O=[N+]([O-])c1cccc(-c2noc(-c3ccc(I)cc3)n2)c1	i
